Test results taken from the supplement of paper PMC12067093, “Discovery and optimisation of a covalent ligand for TRIM25 and its application to targeted protein ubiquitination” (Chemical Science, 2025).
About 21,000 targets were measured; listed, in parts, are those with the largest changes and a random draw of the rest.

Compound: CC1Cc2ccccc2N1C(=O)C1CCCN(C1)C(=O)CCl (mixture of isomers) [TRIM25 ligand 11 (diastereomer mixture)]
Assay: probe-labelled cysteine peptide fold change vs DMSO (competition) (log2 fold change); higher = less target engagement (more negative = stronger competition)
Settings: THP-1, incubation time: 4 h
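Note: competitive chemoproteomic profiling in live THP-1 cells with an iodoacetamide desthiobiotin (IA-DTB) probe, comparing probe-labelled peptide intensities in compound-treated cells against DMSO-treated controls.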

Chain of UniProt P48059 (P48059 whole entry, looked up): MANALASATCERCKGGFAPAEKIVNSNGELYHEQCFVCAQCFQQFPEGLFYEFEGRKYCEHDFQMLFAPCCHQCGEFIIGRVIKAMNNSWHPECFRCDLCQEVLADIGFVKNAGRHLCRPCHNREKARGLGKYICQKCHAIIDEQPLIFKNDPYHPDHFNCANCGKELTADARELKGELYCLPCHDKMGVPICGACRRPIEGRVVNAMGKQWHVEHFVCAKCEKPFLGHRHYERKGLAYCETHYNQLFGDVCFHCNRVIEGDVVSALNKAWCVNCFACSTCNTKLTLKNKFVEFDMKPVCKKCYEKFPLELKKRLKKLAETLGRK
Chain of UniProt Q8TDW0 (Q8TDW0 whole entry, looked up): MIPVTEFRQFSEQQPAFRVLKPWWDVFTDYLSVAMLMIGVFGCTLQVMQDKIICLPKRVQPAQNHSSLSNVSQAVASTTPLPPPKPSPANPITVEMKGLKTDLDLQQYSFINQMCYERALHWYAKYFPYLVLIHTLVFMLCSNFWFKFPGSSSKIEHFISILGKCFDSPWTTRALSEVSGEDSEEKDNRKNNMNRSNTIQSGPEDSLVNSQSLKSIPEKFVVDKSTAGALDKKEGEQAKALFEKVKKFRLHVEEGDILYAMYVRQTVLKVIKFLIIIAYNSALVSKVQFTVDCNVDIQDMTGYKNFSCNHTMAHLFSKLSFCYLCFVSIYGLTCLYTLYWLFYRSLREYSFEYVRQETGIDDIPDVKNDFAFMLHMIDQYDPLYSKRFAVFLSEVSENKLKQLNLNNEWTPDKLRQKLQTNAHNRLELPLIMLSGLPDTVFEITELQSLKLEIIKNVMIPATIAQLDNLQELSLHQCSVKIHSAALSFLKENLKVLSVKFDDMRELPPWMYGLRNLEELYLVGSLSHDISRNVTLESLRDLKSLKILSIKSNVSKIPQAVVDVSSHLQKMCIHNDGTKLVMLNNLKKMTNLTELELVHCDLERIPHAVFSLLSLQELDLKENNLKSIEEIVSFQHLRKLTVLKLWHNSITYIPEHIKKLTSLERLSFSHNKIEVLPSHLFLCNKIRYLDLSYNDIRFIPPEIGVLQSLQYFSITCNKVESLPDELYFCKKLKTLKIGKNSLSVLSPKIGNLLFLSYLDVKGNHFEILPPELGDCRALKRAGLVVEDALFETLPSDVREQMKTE
Chain of UniProt P49916 (P49916 whole entry, looked up): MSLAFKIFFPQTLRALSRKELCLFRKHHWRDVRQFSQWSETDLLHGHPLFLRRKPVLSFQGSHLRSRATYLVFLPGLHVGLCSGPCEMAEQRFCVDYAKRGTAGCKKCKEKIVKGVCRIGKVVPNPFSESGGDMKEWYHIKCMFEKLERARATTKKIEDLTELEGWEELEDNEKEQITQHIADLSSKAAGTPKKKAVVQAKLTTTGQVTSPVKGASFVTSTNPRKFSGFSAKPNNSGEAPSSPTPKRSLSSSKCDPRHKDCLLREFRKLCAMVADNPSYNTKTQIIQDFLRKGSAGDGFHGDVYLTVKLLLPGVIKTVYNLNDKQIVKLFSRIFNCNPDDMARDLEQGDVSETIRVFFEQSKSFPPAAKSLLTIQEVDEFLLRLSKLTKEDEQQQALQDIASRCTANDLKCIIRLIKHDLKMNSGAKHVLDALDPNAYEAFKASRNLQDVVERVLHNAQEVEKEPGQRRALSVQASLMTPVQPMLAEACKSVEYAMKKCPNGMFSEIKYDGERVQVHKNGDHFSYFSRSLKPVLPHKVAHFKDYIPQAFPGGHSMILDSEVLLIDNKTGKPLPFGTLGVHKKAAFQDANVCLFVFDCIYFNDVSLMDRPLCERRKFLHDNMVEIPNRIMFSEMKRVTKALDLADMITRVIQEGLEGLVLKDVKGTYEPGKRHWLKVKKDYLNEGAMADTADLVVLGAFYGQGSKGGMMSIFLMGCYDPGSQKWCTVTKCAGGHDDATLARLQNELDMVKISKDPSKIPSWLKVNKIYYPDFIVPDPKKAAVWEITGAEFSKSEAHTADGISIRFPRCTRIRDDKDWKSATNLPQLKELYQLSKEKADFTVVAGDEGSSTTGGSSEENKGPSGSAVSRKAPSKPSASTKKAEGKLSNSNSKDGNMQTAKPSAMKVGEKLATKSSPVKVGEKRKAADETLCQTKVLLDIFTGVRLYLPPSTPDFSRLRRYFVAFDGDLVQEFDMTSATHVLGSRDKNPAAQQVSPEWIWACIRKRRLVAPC
Chain of UniProt Q53HC5 (Q53HC5 whole entry, looked up): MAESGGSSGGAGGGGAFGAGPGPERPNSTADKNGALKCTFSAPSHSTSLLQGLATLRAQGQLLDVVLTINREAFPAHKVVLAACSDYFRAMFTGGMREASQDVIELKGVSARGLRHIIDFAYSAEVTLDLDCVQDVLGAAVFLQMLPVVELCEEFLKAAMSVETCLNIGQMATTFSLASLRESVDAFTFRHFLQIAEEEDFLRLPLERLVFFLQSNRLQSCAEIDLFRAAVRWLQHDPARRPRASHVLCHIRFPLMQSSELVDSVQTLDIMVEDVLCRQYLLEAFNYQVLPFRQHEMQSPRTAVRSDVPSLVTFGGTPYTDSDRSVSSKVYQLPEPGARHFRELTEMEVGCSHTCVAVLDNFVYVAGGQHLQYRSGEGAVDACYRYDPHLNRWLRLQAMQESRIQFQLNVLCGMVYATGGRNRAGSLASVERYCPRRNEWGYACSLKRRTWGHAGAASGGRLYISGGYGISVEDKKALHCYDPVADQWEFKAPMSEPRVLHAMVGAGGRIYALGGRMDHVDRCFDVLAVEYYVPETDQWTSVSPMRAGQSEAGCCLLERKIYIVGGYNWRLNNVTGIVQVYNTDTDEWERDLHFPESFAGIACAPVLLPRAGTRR
Chain of UniProt Q9NS86 (Q9NS86 whole entry, looked up): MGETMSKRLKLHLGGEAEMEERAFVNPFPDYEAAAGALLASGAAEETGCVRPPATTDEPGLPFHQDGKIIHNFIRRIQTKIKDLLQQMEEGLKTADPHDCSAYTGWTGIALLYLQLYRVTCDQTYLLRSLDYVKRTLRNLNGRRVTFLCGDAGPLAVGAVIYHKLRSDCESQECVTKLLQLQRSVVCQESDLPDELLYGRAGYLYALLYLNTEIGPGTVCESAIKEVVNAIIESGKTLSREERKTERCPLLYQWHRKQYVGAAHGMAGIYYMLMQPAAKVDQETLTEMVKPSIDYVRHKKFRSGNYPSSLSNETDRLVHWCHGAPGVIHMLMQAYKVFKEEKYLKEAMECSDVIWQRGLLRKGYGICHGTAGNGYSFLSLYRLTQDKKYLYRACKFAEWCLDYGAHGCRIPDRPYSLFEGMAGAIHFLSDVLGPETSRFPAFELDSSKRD
Chain of UniProt Q5JSJ4 (Q5JSJ4 whole entry): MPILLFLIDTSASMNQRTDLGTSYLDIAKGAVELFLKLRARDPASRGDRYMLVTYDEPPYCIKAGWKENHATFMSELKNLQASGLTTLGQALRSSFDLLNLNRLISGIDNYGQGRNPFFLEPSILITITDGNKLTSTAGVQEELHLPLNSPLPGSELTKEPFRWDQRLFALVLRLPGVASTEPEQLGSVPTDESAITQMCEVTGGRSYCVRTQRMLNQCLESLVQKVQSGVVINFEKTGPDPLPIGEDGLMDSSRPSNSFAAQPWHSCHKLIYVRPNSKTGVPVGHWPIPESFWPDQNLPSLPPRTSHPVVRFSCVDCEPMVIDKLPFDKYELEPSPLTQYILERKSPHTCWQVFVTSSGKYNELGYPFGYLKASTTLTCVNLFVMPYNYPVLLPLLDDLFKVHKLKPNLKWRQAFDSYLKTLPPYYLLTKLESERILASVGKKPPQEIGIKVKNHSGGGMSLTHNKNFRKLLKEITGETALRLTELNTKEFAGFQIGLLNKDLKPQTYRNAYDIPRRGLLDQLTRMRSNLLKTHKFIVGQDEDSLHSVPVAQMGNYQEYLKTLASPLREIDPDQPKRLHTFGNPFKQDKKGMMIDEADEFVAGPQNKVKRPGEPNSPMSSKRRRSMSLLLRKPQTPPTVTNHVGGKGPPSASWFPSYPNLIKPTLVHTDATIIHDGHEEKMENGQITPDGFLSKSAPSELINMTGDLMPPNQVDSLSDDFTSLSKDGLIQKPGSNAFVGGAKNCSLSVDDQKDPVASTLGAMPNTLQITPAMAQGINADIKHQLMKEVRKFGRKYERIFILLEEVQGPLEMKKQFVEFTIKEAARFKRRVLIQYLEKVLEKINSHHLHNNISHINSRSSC
Chain of UniProt O14920 (O14920 whole entry, looked up): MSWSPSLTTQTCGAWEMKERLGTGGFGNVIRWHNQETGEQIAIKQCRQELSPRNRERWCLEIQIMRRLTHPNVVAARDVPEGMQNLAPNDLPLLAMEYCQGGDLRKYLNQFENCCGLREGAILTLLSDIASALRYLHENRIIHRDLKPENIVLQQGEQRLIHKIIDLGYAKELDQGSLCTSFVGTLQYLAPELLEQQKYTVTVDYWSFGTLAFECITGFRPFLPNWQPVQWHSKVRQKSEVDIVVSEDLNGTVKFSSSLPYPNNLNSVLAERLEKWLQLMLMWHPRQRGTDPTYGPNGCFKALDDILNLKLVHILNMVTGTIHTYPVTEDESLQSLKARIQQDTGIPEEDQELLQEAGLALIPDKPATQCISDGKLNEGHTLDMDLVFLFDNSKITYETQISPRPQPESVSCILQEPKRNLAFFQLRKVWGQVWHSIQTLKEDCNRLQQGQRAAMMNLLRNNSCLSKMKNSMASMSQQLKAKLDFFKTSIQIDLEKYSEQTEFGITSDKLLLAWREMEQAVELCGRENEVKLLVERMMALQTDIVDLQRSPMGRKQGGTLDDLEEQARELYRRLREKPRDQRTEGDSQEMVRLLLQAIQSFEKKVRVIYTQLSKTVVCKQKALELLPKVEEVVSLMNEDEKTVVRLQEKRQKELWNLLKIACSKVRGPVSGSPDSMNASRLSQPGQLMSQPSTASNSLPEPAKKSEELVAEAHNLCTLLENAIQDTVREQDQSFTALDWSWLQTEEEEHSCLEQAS

Target	probe-labelled cysteine peptide fold change (10 µM)	probe-labelled cysteine peptide fold change (50 µM)
LANCL2_Q9NS86_367_GYGICHGTAGNGYSFLSLYR (UniProt Q9NS86)	0.0845	-0.0445
LIG3_P49916_499_KCPNGMFSEIKYDGER (UniProt P49916)	0.24	0.59
KDM3A_Q9Y4C1_814_PACPASTSPLNWLADLTSGNVNK (UniProt Q9Y4C1)	0.0136	-0.377
INPP5F_Q9Y2H2_725_DTLQCIAEMLQITK (UniProt Q9Y2H2)	0.173	0.242
IARS2_Q9NSE4_819_SCQTALVEILDVIVR (UniProt Q9NSE4)	0.153	-0.107
LRRC8C_Q8TDW0_599_MTNLTELELVHCDLER (UniProt Q8TDW0)	0.076	0.0824
IGF2R_P11717_1783_TSECDFVFEWETPVVCPDEVR (UniProt P11717)	-0.144	-0.672
LGALS1_P09382_3_ACGLVASNLNLKPGECLR (UniProt P09382)	-0.0986	-0.246
LGALS1_P09382_17_ACGLVASNLNLKPGECLR (UniProt P09382)	-0.0469	-0.0291
IRF3_Q14653_267_HVLSCLGGGLALWR (UniProt Q14653)	-0.17	0.346
ITGB2_P05107_386_VTYDSFCSNGVTHR (UniProt P05107)	0.0533	-0.0395
KPNA1_P52294_424_YLVELGCIK (UniProt P52294)	0.213	0.184
LPXN_O60711_155_GHCASCQK (UniProt O60711)	0.00581	0.145
LIMS3_P0CW19-2_121+132_KYCEHDFQMLFAPCCHQCGEFIIGR<|>LIMS1_P48059_59+70_KYCEHDFQMLFAPCCHQCGEFIIGR (UniProt P48059+P0CW19)	-0.18	-0.291
INTS6L_Q5JSJ4_745_NCSLSVDDQK (UniProt Q5JSJ4)	0.156	-0.0158
KIF3A_Q9Y496_230_SHAIFTITIECSEK (UniProt Q9Y496)	0.112	-0.0259
KNTC1_P50748_911_IIDLIDREQGEDCLLLLK (UniProt P50748)	0.282	0.137
LIMS1_P48059_193+196_MGVPICGACR (UniProt P48059)	-0.089	-0.114
IGF2R_P11717_149_TLGTPEFVTATECVHYFEWR (UniProt P11717)	-0.0703	-0.305
ITSN2_Q9NZM3_1429_ENSDRLEWIQAHVQCEGLAEQLIFNSLTNCLGPR (UniProt Q9NZM3)	-0.507	-0.633
IKBKB_O14920_524_EMEQAVELCGR (UniProt O14920)	0.182	0.0969
ITGB2_P05107_481_NCECQTQGR (UniProt P05107)	-0.17	-0.216
KLHL26_Q53HC5_383_SGEGAVDACYR (UniProt Q53HC5)	0.33	0.211
KIAA1958_Q8N8K9_246_PKPQTHAGPSCVGSAK (UniProt Q8N8K9)	-0.0886	-0.293
IVD_P26440_136_ASGAVGLSYGAHSNLCINQLVR (UniProt P26440)	0.0597	-0.151
KIF22_Q14807_201_VLDLLDPASGDLVIREDCR (UniProt Q14807)	-0.154	-0.158
